# Measurements: PubChem BioAssay AID1159580 (chemical genetic matrix, 2015)
# In all, about 5,500 compounds went through this assay and about 2,000 (36%) were called active. Inconclusive results (about 18%) are left out. The list shows a part of the results. A number with no mark means an inactive call. Rule as the data show it: active = normalized growth mostly below about 0.91 (no sharp cut-off); inconclusive = no clear call, values can overlap the other calls; inactive = mostly above about 0.92.
# Test: chemical genetic growth profiling, strain panel (AID 1159580);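 also: tested at 20 µM; growth read once vehicle control cultures reached saturation at 30 °C; 1 = growth at the plate median or of vehicle wells; lower values mean less growth of the strain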
# Settings: S. cerevisiae deletion strains, growth OD
# [1] = locus YAL040C, strain CLN3, active compounds read low
# [2] = locus YCL061C, strain MRC1 (second series), active compounds read low
# [3] = locus YDR150W, strain NUM1, active compounds read low
# [4] = locus YDR363W, strain ESC2, active compounds read low
# [5] = locus YER002W, strain NOP16, active compounds read low
# [6] = locus YMR263W, strain SAP30, active compounds read low
# [7] = locus YNL153C, strain GIM3, active compounds read low
# [8] = locus YNL175C, strain NOP13, active compounds read low
# [9] = locus YNL197C, strain WHI3, active compounds read low
# [10] = locus YNL224C, strain SQS1, active compounds read low
# [11] = locus YOR083W, strain WHI5 (second series), active compounds read low
SMILES,normalized growth [1],normalized growth [2],normalized growth [3],normalized growth [4],normalized growth [5],normalized growth [6],"normalized growth (locus YMR307W, strain GAS1, active compounds read low)",normalized growth [7],normalized growth [8],normalized growth [9],normalized growth [10],"normalized growth (locus YNL322C, strain KRE1, active compounds read low)",normalized growth [11],"normalized growth (locus YPL241C, strain CIN2, active compounds read low)","normalized growth (locus YGR078C, strain PAC10, active compounds read low)","normalized growth (locus YNL128W, strain TEP1, active compounds read low)","normalized growth (locus YPL055C, strain LGE1, active compounds read low)"
COC(=O)c1cc2c(cn1)[nH]c1ccccc12,0.978,1,0.999,0.996,0.986,1,0.998,0.995,0.988,0.993,0.981,1.01,0.96,1,,,
Cc1c2ccncc2c(C)c2c1[nH]c1ccccc12,0.101 (active),0.0557 (active),0.13 (active),0.153 (active),0.0868 (active),0.362 (active),,0.0799 (active),0.0703 (active),0.0671 (active),0.0631 (active),,0.079 (active),,0.0788 (active),0.083 (active),0.101 (active)
